This passage reports growth results from PubChem BioAssay (NCI).

This is part of a sample that, as a whole, favours compounds with a hit. Of some 83,000 tested, about 20% had one in any assay.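 Compound tested at a single concentration for 48 hours in 96-well plates; a percent growth value below 10 was scored as active.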 Values without a mark were called inactive. Calls of active or inactive are those of the source.

This test deals with MDA-MB-468 breast. Nature of the test: NCI-60 one-dose screen, 48 h (100 = growth as untreated, 0 = no growth, -100 = all killed). Conditions: 10 µM unless noted.
For `N#CN1CCC[C@H]1C(=O)N1CCc2c(-c3[nH]nc4ncccc34)cccc21`, the growth was -19% (active).
Turning to `CCCCCCCc1n(Cc2ccc3ccccc3c2)c2ccccc2[n+]1Cc1ccc2ccccc2c1`, the growth is -69.6% (active).
The figure for `CC(=O)c1cc(C(=O)c2ccc3c(c2)Sc2ccccc2N3)c2c(C)cc(C)cn12` is 14%.
As for `COc1cc(NC2CCC(=O)N2c2ccc(Cl)cc2Cl)cc(OC)c1OC` (stereo not given), the growth was 110%.
In the case of `Cc1cc(C)c(N2C(=O)CC(Nc3ccc(Cl)cc3Cl)C2=O)c(C)c1` (stereo not given), the growth is 96.1%.
The figure for `COc1ccc(-c2cnoc2-c2cc(OC)c3c(c2)OCCO3)cc1` is 20.4%; for `C=CCCCCCCCCCOC(C)=O` it is 105%.
For `CC/C(=C(\c1ccccc1)c1ccc(OCCN(C)C)cc1)c1ccccc1`, the growth is -13.3% (active).
The figure for `O=S(=O)(NCCCNc1nccc(-c2c(-c3cccc(F)c3)nc3occn23)n1)c1ccc(F)cc1` is 26.7%; for `O=[n+]1c2ccccc2n([O-])c2cc(Cl)ccc21` it is -15.4% (active); for `Cc1ccc(Oc2nc3ccccc3cc2-c2nnc(Cn3c(COc4ccccc4)nc4ccccc43)o2)cc1` it is 92.1%.
For the compound `CCOC(=O)/C(C#N)=C(\C)CCc1ccccc1`, the growth is 76.5%.
For `CCCn1cnc2c1c(=O)n(CCCCC(C)=O)c(=O)n2C`, the growth was 107%.
Turning to `CN(C)CCCC1(c2ccc(F)cc2)OCc2cc(-c3cncc4ccccc34)ccc21` (stereo not given), the growth is -4.62% (active).
The figure for `Cc1cc(C)cc(Nc2nccc(-c3c(-c4ccc(F)cc4)ncn3C3CCNCC3)n2)c1` is -29.9% (active); for `Cn1cnc([N+](=O)[O-])c1S(=O)(=O)Oc1ccccc1` it is 77.4%; for `COC(=O)N[C@H]1CCc2cc(OC)c(OC)c(OC)c2-c2ccc(SC)c(=O)cc21` it is -32% (active).
For `Cn1cc(-c2csc(-c3cn(CCNC(=O)OC(C)(C)C)c4ccccc34)n2)c2cccnc21`, the growth is 23.4%.
Regarding `CC(C)NC(=O)N1C(=O)CCC1NNC(=O)c1ccc([N+](=O)[O-])cc1` (stereo not given), the growth is 114%.
On to `CCC(c1ccc(OC)cc1)C(CC)c1ccc(O)c(CN2CCCCC2)c1` (stereo not given), for which the growth is 22.9%.
As to `O=c1oc2c(cnc3ccccc32)cc1-c1cccc(Cl)c1`, the growth was 104%.
For `Cc1ccc2c(n1)C[C@H](C(C)(C)O)CC[C@H]2C`, the growth was 108%.
For `CCCCCCCC1(C)NC(=O)NC1=O` (stereo not given), the growth was 115%.
For `Nc1ncnc2[nH]ncc12`, the growth was -20.3% (active).
As for `NC(=S)N1N=C(c2ccc(Cl)cc2)CC1c1cc2ccccc2[nH]c1=O` (stereo not given), the growth is 111%.
As for `Clc1ccc([I+]c2ccc(Cl)cc2Cl)c(Cl)c1`, the growth was -37.9% (active).
With `COc1cc2cc(CN3CCN(c4nccc(-c5ccc6ccccc6c5)n4)CC3)c(=O)[nH]c2cc1OC`, the growth was 51.4%.
Turning to `COc1ccc(/C=C2\Oc3cc(OCCCN4CCCC4)ccc3C2=O)c(OC)c1`, the growth is 62%.
For `C/C=C/CC(C)C(O)C1C(=O)NC(CC)C(=O)N(C)CC(=O)N(C)C(CC(C)C)C(=O)NC(C(C)C)C(=O)N(C)C(CC(C)C)C(=O)NC(C)C(=O)NC(C)C(=O)N(C)C(CC(C)C)C(=O)N(C)C(CC(C)C)C(=O)N(C)C(C(C)C)C(=O)N1C` (stereo not given), the growth is 4.57% (active).
The figure for `CCCCC1=c2c([nH]c3ccc(OC)cc23)=NC2C=CC=NC12` (stereo not given) is -23.5% (active); for `O=C(Nc1ccc2c(c1)-c1ccccc1C2)C1CC(=O)N(c2ccc3c(c2)OCO3)C1` (stereo not given) it is 52.7% [50 µM]; for `CCC1CCc2nc3sc(C(=O)Nc4ccccc4F)c(N)c3cc2C1` (stereo not given) it is 25%.
Take `Cc1nn(-c2ccc(Br)cc2)c2nc(CCl)[nH]c(=O)c12`: the growth was 94%.
Consider `N#CCCN1C/C(=C/c2ccccc2)C(=O)/C(=C/c2ccccc2)C1`, for which the growth was 11.7%.
`CCOC(=O)NNc1cccc(Cl)c1`: the growth is 98.2%.
For `Nc1ccc(Sc2ccc([N+](=O)[O-])c3nonc23)cc1`, the growth is 67.3%.
Turning to `CC1CCC(C(C)C)C(NNC(N)=O)C1` (stereo not given), the growth is 94.9%.
As to `O=c1c2cc(F)ccc2sc2c(NCCO)nc3ccccc3c12`, the growth was 80.3%.
As for `CC(C)(C)Nc1nc2c(OCCc3ccccc3)cccn2c1-c1ccccc1Cl`, the growth was -27.8% (active).
Consider `CC(=O)OC[C@H]1O[C@H](OC(C)=O)[C@H](NC(=O)/C=C/CCl)[C@@H](OC(C)=O)[C@@H]1OC(C)=O`, for which the growth was 75.3%.
